Our source for the log2 fold change values is the supplement of paper PMC10849652.

Targets with a hit are over-represented here; the source holds about 7,900 in all. About 0.6% of all pairs of compound and target were hits. A number with no mark means an inactive call.

Chain of UniProt Q9H3M7 (Q9H3M7 whole entry, looked up): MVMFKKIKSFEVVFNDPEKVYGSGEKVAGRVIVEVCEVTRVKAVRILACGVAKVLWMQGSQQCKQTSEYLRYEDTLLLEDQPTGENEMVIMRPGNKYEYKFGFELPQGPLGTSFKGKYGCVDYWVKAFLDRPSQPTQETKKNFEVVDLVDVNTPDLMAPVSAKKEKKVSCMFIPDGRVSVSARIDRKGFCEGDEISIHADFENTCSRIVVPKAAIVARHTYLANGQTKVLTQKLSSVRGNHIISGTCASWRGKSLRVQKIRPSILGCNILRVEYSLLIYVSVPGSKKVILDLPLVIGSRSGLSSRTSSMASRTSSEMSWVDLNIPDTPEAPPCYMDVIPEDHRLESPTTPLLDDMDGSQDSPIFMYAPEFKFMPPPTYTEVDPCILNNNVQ
Chain of UniProt Q7Z7G8 (Q7Z7G8 whole entry, looked up): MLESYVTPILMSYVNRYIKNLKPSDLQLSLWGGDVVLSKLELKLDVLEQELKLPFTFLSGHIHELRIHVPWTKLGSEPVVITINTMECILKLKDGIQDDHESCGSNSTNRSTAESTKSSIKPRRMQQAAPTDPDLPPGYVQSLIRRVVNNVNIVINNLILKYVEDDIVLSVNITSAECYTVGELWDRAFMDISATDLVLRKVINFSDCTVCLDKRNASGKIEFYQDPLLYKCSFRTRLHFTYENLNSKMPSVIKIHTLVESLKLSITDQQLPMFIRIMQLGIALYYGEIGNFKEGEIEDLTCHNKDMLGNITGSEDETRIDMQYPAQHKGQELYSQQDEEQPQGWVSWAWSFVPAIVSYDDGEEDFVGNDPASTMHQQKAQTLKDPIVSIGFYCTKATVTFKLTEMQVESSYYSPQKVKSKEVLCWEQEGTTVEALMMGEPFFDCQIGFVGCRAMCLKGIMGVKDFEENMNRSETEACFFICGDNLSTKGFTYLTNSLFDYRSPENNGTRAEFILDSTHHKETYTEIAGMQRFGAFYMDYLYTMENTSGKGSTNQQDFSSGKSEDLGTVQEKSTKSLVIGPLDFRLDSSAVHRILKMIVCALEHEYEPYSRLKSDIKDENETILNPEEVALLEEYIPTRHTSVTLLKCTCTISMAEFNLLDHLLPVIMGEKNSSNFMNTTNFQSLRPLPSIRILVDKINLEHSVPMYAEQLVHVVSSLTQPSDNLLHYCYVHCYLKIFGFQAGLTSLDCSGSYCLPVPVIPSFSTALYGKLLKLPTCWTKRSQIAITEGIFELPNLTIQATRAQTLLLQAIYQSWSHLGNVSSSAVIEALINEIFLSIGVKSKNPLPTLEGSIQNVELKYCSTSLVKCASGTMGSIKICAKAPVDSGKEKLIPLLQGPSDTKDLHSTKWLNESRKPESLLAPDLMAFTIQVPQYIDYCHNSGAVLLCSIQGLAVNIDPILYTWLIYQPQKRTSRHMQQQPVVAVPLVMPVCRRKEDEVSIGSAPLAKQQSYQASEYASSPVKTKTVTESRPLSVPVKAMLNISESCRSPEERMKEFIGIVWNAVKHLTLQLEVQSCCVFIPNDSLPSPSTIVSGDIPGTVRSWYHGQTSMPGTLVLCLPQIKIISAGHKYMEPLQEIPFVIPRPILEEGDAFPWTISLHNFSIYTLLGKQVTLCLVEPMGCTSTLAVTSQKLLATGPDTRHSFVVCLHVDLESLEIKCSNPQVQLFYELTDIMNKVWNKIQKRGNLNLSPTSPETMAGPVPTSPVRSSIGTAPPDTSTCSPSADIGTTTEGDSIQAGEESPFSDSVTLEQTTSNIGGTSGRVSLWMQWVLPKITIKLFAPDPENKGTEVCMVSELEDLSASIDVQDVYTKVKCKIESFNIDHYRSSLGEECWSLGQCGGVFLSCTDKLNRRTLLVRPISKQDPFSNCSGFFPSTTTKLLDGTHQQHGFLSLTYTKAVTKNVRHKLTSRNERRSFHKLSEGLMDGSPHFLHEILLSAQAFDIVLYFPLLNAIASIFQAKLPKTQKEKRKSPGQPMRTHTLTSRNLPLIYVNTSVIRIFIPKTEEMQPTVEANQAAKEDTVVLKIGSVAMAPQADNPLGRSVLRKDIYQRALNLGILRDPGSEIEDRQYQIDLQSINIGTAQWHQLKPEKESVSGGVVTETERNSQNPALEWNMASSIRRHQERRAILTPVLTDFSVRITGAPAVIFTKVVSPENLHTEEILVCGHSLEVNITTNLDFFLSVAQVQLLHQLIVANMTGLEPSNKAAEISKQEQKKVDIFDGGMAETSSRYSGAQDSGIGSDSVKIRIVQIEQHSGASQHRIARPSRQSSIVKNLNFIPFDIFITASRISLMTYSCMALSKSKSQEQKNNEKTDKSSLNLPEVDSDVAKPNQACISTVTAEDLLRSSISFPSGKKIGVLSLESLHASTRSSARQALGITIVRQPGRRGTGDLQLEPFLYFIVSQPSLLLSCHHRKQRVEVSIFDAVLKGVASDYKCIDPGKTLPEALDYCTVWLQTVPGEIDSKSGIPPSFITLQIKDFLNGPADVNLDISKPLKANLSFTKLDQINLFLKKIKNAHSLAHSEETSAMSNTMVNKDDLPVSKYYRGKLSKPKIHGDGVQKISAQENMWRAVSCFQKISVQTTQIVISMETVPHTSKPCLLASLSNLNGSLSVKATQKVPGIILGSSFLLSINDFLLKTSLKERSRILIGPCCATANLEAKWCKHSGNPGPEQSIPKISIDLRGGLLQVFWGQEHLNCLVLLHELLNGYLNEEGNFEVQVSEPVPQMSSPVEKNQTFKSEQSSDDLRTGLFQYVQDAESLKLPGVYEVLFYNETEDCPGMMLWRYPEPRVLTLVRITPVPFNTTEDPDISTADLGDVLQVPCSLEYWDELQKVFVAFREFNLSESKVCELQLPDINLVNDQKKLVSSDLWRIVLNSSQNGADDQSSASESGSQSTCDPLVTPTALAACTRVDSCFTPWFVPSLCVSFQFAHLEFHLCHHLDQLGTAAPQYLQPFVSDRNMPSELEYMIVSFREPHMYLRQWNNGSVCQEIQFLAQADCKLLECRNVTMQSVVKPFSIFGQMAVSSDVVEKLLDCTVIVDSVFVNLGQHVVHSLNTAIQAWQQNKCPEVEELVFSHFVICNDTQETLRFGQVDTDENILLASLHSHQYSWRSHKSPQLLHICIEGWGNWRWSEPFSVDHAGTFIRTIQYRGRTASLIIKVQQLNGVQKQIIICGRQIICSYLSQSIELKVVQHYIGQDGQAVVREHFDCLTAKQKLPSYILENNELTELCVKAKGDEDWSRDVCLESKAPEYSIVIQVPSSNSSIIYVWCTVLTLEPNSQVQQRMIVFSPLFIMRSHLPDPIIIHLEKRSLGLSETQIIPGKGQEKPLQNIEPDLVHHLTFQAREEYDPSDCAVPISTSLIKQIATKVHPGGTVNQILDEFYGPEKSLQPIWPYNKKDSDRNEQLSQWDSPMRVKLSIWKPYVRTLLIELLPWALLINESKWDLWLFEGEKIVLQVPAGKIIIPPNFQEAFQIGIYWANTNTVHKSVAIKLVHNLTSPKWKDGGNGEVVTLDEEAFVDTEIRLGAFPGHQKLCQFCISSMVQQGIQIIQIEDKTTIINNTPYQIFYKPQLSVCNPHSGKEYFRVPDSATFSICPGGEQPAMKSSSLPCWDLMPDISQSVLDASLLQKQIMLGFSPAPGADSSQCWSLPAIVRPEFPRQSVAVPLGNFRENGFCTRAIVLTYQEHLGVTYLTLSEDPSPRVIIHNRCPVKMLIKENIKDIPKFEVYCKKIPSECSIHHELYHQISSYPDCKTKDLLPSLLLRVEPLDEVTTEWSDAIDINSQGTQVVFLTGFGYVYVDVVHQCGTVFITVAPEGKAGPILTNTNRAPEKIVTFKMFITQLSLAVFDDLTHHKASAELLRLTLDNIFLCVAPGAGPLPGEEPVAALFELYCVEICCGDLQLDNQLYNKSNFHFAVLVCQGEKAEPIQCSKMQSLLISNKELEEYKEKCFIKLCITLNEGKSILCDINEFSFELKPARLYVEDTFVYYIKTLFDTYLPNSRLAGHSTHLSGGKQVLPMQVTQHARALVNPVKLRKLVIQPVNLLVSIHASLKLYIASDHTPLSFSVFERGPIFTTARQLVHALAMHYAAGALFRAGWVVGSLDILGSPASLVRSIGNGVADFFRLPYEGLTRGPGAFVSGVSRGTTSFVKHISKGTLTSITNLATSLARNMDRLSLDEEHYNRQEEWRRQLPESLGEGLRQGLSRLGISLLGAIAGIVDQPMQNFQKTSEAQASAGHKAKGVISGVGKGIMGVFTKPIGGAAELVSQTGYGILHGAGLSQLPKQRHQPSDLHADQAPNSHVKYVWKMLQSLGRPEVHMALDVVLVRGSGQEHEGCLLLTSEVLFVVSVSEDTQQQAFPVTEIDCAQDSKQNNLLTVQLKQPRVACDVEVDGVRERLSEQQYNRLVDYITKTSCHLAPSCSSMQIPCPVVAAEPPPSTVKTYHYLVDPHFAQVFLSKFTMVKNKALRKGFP
Chain of UniProt Q7Z7N9 (Q7Z7N9 whole entry, looked up): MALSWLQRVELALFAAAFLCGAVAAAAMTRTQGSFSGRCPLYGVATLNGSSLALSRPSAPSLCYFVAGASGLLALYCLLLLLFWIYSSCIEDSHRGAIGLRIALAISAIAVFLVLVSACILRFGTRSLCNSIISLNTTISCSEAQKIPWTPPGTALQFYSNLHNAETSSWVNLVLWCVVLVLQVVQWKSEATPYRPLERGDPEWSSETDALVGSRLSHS
Chain of UniProt Q5VZI3 (Q5VZI3 whole entry, looked up): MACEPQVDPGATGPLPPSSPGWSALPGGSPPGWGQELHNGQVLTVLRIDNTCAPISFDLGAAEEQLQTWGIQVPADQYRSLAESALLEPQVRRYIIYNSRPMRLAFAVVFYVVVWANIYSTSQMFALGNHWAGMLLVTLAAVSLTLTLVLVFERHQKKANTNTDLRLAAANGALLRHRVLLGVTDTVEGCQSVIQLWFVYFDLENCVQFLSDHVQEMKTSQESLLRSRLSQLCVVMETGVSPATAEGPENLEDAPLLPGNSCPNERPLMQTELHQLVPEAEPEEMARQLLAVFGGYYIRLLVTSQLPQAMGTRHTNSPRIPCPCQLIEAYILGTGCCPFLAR
Chain of UniProt Q9UBK9 (Q9UBK9 whole entry, looked up): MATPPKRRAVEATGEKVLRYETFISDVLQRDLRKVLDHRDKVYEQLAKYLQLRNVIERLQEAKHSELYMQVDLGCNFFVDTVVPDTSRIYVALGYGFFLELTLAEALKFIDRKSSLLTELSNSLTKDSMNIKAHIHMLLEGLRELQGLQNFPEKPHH

Compound in one assay: O=C1NC(=O)C(c2cnc3ccccn23)=C1c1cn2c3c(cc(F)cc13)CN(C(=O)N1CCCCC1)CC2
In words: log2 fold change, soluble protein after heating vs DMSO (PISA); higher = thermal stabilisation; K562 cells, 10 uM, 30 min; active = over 0.2 and 3.5 SD of the protein, either way, in both replicates (recomputed). The essentials:
(§1)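 Soluble protein was defined as the supernatant after 21,000xg for 90 min. It came from K562 cells at 2×10^6 cells/mL given 10 μM compound for 30 min, heated in aliquots for 3 min across 48°C-58°C, pooled, and extracted in PBS with 0.5% NP-40 at 4°C, and was quantified by TMTpro 16plex LC-MS/MS with equalised channel sums. Thermal stability against control samples, from duplicates, is reported as log2 fold change.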
Turning to TMEM41A (UniProt Q96HV5), the log2 fold change was -0.018.

For TSPAN13 (UniProt O95857), the log2 fold change was -0.166.

Regarding TUT4 (UniProt Q5TAX3), the log2 fold change is 0.322.

In the case of WASH2P (UniProt Q6VEQ5), the log2 fold change is 0.092.

For TMEM184C (UniProt Q9NVA4), the log2 fold change is -0.055.

Regarding VWA3B isoform 6 (UniProt Q502W6), the log2 fold change is -0.009.

As to UBE2J1 (UniProt Q9Y385), the log2 fold change was -0.375 (active).

For the target TMEM268 isoform 3 (UniProt Q5VZI3), the log2 fold change was 0.174.

As to UFM1 isoform 2 (UniProt P61960), the log2 fold change was -0.007.

Turning to TMEM106B (UniProt Q9NUM4), the log2 fold change is 0.

For the target VPS37A (UniProt Q8NEZ2), the log2 fold change is -0.198.

For XRCC6 (UniProt P12956), the log2 fold change is -0.119.

Take UBXN10 (UniProt Q96LJ8): the log2 fold change is -0.031.

For TXNIP (UniProt Q9H3M7), the log2 fold change is -0.079.

As to WEE1 (UniProt P30291), the log2 fold change is 0.089.

Take TRABD (UniProt Q9H4I3): the log2 fold change is 0.055.

As for TMEM164 (UniProt Q5U3C3), the log2 fold change was -0.004.

With TUBAL3 (UniProt A6NHL2), the log2 fold change is 0.059.

On to TRIM4 (UniProt Q9C037), for which the log2 fold change is -0.051.

As for UXT isoform 2 (UniProt Q9UBK9), the log2 fold change is -0.051.

Regarding TMEM9B (UniProt Q9NQ34), the log2 fold change was 0.043.

In the case of TMEM219 (UniProt Q86XT9), the log2 fold change is -0.025.

Take VPS35L (UniProt Q7Z3J2): the log2 fold change was -0.006.

Turning to VPS13B (UniProt Q7Z7G8), the log2 fold change was -0.043.

Turning to TMEM179B (UniProt Q7Z7N9), the log2 fold change was -0.173.

For the target XIAP (UniProt P98170), the log2 fold change is -0.047.

On to VPS51 (UniProt Q9UID3), for which the log2 fold change is 0.022.

Compound in the next assay: c1cc(OCCN2CCCCC2)cc(-c2n[nH]c3ccc(-c4nnc[nH]4)cc23)c1
The description is as above. An outline of the steps: as §1
On to UBIAD1 (UniProt Q9Y5Z9), for which the log2 fold change was 0.181.

Regarding TMEM41A (UniProt Q96HV5), the log2 fold change is -0.059.

In the case of TRIM23 (UniProt P36406), the log2 fold change was -0.026.

Turning to TXNL4B (UniProt Q9NX01), the log2 fold change is 0.117.

In the case of UNC119B (UniProt A6NIH7), the log2 fold change was 0.005.

Take TUT4 (UniProt Q5TAX3): the log2 fold change is -0.063.

Take VKORC1 (UniProt Q9BQB6): the log2 fold change was 0.073.

As for UBAP2L (UniProt F8W726), the log2 fold change was -0.066.

Regarding WASH2P (UniProt Q6VEQ5), the log2 fold change is -0.045.

In the case of TMEM184C (UniProt Q9NVA4), the log2 fold change is 0.022.

For VWA3B isoform 6 (UniProt Q502W6), the log2 fold change was -0.076.

With UBE2J1 (UniProt Q9Y385), the log2 fold change was -0.09.

TMEM268 isoform 3 (UniProt Q5VZI3): the log2 fold change was -0.117.

For UFM1 isoform 2 (UniProt P61960), the log2 fold change is -0.218.

For the target TMEM106B (UniProt Q9NUM4), the log2 fold change is 0.046.

Regarding UBE2D1 (UniProt P51668), the log2 fold change is 0.011.

Take XRCC6 (UniProt P12956): the log2 fold change was -0.049.

Consider UBXN10 (UniProt Q96LJ8), for which the log2 fold change was 0.037.

With TXNIP (UniProt Q9H3M7), the log2 fold change was 0.005.

With TRABD (UniProt Q9H4I3), the log2 fold change is -0.026.

Take TMEM164 (UniProt Q5U3C3): the log2 fold change was -0.268.

With TRIM44 (UniProt Q96DX7), the log2 fold change is -0.083.

Consider TUBAL3 (UniProt A6NHL2), for which the log2 fold change was -0.291.

As for TMEM8A (UniProt Q9HCN3), the log2 fold change was -0.056.

Regarding TRIM4 (UniProt Q9C037), the log2 fold change was -0.049.

Take UXT isoform 2 (UniProt Q9UBK9): the log2 fold change was 0.007.

With TMEM9B (UniProt Q9NQ34), the log2 fold change was -0.121.

As to VPS35L (UniProt Q7Z3J2), the log2 fold change was -0.062.

For VPS13B (UniProt Q7Z7G8), the log2 fold change is -0.03.

For the target TMEM179B (UniProt Q7Z7N9), the log2 fold change was -0.112.

Regarding XIAP (UniProt P98170), the log2 fold change was -0.106.

As for VPS51 (UniProt Q9UID3), the log2 fold change is 0.1.
